According to PubChem BioAssay AID588850 (Sanford-Burnham Center for Chemical Genomics, 2011):
The campaign covered roughly 360,000 compounds. About 3,100 (0.86%) were called active. For the sample, actives were picked, then their nearest neighbours and some compounds at random. A number with no mark means an inactive call.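 The calls were made as follows: active = at least 50% inhibition at 5 µM, scaled per plate between neutral and stimulator controls; inactive = the rest.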

experiment: inhibitors of PAF-induced NF-kB signaling, primary screen, cell-based, GFP fluorescence, uHTS (AID 588850); settings: KKLEB NF-kB-GFP reporter, GFP fluorescence overnight, at 5 µM, stronger effect = higher value;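 also: PAF is a Pseudomonas aeruginosa culture filtrate used as stimulus; plate controls were PAF-stimulated DMSO wells for no effect and unstimulated DMSO wells for full effect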

Point of comparison: COc1ccc(Br)cc1CN1CCN(C(=O)c2cccc(OC)c2OC)CC1, inhibition 18.7%. Against it:
- O=C(O)c1cc(S(=O)(=O)N(Cc2ccccc2)c2cccc(C(F)(F)F)c2)ccc1Cl — lower, -4.7%
- O=C(CNS(=O)(=O)c1cccc(C(F)(F)F)c1)Nc1ccccc1F — lower, -4.7%
- Cc1cccc(NC(=O)CSc2nnc(CCCCCNC(=O)OC(C)(C)C)o2)c1C — lower, -6.7%
- NC(=O)COc1ccccc1C(=O)NC12CC3CC(CC(C3)C1)C2 — lower, 3.5%
- CCN(CC)CCCNC(=O)c1cn(C)c2ccc(S(=O)(=O)N(C)C3CCCCC3)cc2c1=O — lower, 9.2%
- COc1ccc(-c2ccc(CN3C(CC(C)C)C(=O)N(Cc4cn(CC5CCCCC5)nn4)CCS3(=O)=O)cc2)cc1 (stereo not given) — higher, 41.4%
- COc1ccc(-c2ccc(CN3C(C(C)C)C(=O)N(Cc4cn(CC5CCCCC5)nn4)CCS3(=O)=O)cc2)cn1 (stereo not given) — lower, -2.4%
- CC(=O)c1cccc(-c2ccc(CN3C(CC(C)C)C(=O)N(Cc4cn(CC5CCCCC5)nn4)CCS3(=O)=O)cc2)c1 (stereo not given) — lower, 13.4%
- COCOCCn1cc(CN2CCS(=O)(=O)N(Cc3ccc(-c4ccccc4)cc3)C(CC(C)C)C2=O)nn1 (stereo not given) — higher, 23.5%
- CC1C(=O)N(Cc2cn(Cc3ccco3)nn2)CCS(=O)(=O)N1Cc1ccc(-c2cccc(CO)c2)cc1 (stereo not given) — lower, 3.2%
- COCOCCn1cc(CN2CCS(=O)(=O)N(Cc3ccc(-c4ccc(OC)cc4)cc3)C(CC(C)C)C2=O)nn1 (stereo not given) — lower, -5%
- Cc1ccccc1N1C(=O)C(Oc2ccc(Cl)cc2)C1CNCC1CCCO1 (stereo not given) — lower, -17.5%
- CC(Sc1nncn1C)C(=O)Nc1ccccc1-c1ccccc1 (stereo not given) — lower, -12.2%
- Cc1cccc(N(C(=O)Cc2cccs2)C(C(=O)NCc2ccco2)c2ccncc2)c1 (stereo not given) — lower, -3.5%
- Cc1nn(C(C)C(=O)N2CCOCC2)c(=O)c2nn(-c3ccccc3)c(C)c12 (stereo not given) — lower, 1.5%
- CC(=O)Nc1ccc(S(=O)(=O)NCC2CCC(C(=O)NCCc3ccccc3)CC2)cc1 (stereo not given) — lower, 8.9%
- CC1(C(=O)NS(=O)(=O)c2ccccc2)CCN1C(=O)c1ccccc1 (stereo not given) — lower, -17.7%
- COc1cc(OC)c(C(=O)NNC(=O)c2ccc(NS(=O)(=O)c3cccs3)cc2)cc1OC — lower, 0.1%
- Nc1nonc1-n1nnc(C(=O)N/N=C/C2CCCCC2)c1-c1ccccc1 — lower, 3.7%
- CCCOc1ccc(-c2c(C(=O)N/N=C/c3ccco3)nnn2-c2nonc2N)cc1 — lower, -21.8%
- CSc1ccc(CN2CCC2(C)C(=O)Nc2ccc(C)c(O)c2)cc1 (stereo not given) — lower, 0%
- CCCc1nc(N)nc2c1C(=O)CC(C)(C)C2 — lower, 16.2%
- COc1ccc(/C=C/C(=O)c2c(O)cc(OC)cc2OC)cc1 — lower, -12.9%
- COc1ccc2cc(-c3[nH]ncc3CNCCn3nc(C)cc3C)ccc2c1 — lower, -8.4%
- CCOc1ccccc1Oc1cn[nH]c1-c1ccc(OC)cc1O — lower, 13%
- CCOc1ccc(C(C)=O)cc1CSc1nnc(-c2ccncc2)n1CCOC — lower, -0.6%
- CS(=O)(=O)N(CC(=O)Nc1ccc(F)cc1F)c1cccc([N+](=O)[O-])c1 — lower, 10.1%
- O=c1[nH]c2ccccc2n1C1CCN(CCOc2ccccc2)CC1 — lower, -0.9%
- COc1ccc(CNc2nccs2)cc1 — lower, -5.6%
- c1ccc(CNc2ncnc3[nH]ncc23)cc1 — lower, 0.6%
- Nc1ccc(S(=O)(=O)Nc2nccc(/C=C/c3ccc(Br)s3)n2)cc1 — lower, 14.6%
- Clc1ccc2nc(CSc3ccccc3)cn2c1 — lower, -13.5%
- O=C(C1CCCO1)N1CCN(C(=S)NC2CC2)CC1 (stereo not given) — lower, 3.7%
- COc1ccc(S(=O)(=O)N2CCN(CC(=O)N3CCNC3=O)CC2)cc1OC — lower, 0.2%
- CN(C(=O)CC1C(=O)NCCN1Cc1ccc2ccccc2c1)C1CCOCC1 (stereo not given) — lower, 15.4%
- COc1ccc(N(C(=O)c2snc(C(N)=O)c2N)C(C(=O)NC2CCCC2)c2ccco2)cc1OC (stereo not given) — lower, 6.4%
- CC(=O)c1cccc(NC(=O)C2CCN(C(=O)c3ccccc3Cl)CC2)c1 — lower, 4.3%
- CSc1ccccc1C(=O)Nc1cccc(C(C)=O)c1 — lower, -14.6%
- CC(=O)c1cccc(NC(=S)N2CCN(S(C)(=O)=O)CC2)c1 — lower, -11.2%
- COc1ccc(NC(C(=O)Nc2cccc(C(C)=O)c2)c2ccccc2)cc1 (stereo not given) — lower, -4.2%
- CCOCCCNC(=O)c1ccc(CS(=O)(=O)c2cccc(C(F)(F)F)c2)o1 — lower, -2.1%
- CC1C(=O)Nc2ccccc2N1C(=O)c1c(F)cccc1F (stereo not given) — lower, -2.1%

In the case of O=C(NNc1ccccc1Cl)C(O)(c1cccc(C(F)(F)F)c1)c1cccc(C(F)(F)F)c1, the inhibition is reported as 55.6% (active).
With C=C1C(=O)[C@]23C[C@H]1CCC2[C@@]1(C)C(C[C@@H]3O)[C@](C)(C(=O)O)CC[C@@H]1O (stereo not given in full) the inhibition was 82.6% (active).
In the case of CC(C)CC1C(=O)N(Cc2cn(Cc3ccco3)nn2)CCS(=O)(=O)N1Cc1ccc(-c2ccc(Cl)c(Cl)c2)cc1 (stereo not given), the inhibition is reported as 66.8% (active).
In the case of COc1ccc(-c2ccc(CN3C(CC(C)C)C(=O)N(Cc4cn(CC5CCCCC5)nn4)CCS3(=O)=O)cc2)cn1 (stereo not given), the inhibition is reported as 66.1% (active).
For CC(C)CC1C(=O)N(Cc2cn(CC3CCCCC3)nn2)CCS(=O)(=O)N1Cc1ccc(-c2ccc(Cl)cc2)cc1 (stereo not given), the inhibition was 55.8% (active).
For Nc1nonc1-n1nnc(C(=O)N/N=C/c2ccc(Cl)cc2)c1-c1ccc2c(c1)OCO2, the inhibition was 52.5% (active).
For COc1ccc(-c2cn[nH]c2-c2ccc(OC)cc2)cc1, the inhibition was 88% (active).
With COc1ccc(CNc2ncnc3ccccc23)cc1 the inhibition was 51.6% (active).
For Oc1cccc2ccc(/C=C/c3ccc(Br)s3)nc12, the inhibition was 82.5% (active).
With C[C@@H]1C[C@@H]2O[C@H]2/C=C\C=C\C(=O)Cc2c(Cl)c(O)cc(O)c2C(=O)O1 the inhibition was 60.3% (active).
For CCSc1nsc(NC(=O)Nc2cccc(C(C)=O)c2)n1, the inhibition was 86.3% (active).
With C=CCSc1nsc(NC(=O)Nc2cccc(C(C)=O)c2)n1 the inhibition was 86.3% (active).
